Experimental data as given in PubChem BioAssay (Tox21).
Calls of active or inactive are those of the source. Calls come from the whole dose curve; as a rule, active = well fitted curve in the direction sought with a large enough effect in the repeat runs; inconclusive = weak or mixed curves; inactive = flat fitted curve, though single readings scatter.

Assay: qHTS assay to test for compound auto fluorescence at 535 nm (green) in HEK293 cells (AID 720680)
Settings: green autofluorescence 485/535 nm; series mostly up to 91.3 µM; fluorescence, % of fluorescein: at the top concentration
Text: U.S. Tox21 Program National Center for Advancing Translational Sciences [NCATS] NIH Chemical Genomics Center [NCGC] U.S. Environmental Protection Agency [EPA] National Institutes of Environmental Health Sciences [NIEHS] National Toxicology Program [NTP] U.S. Food and Drug Administration [FDA] Tox21 Assay Overview: Compound auto fluorescence often interferes with screening of the compound library against various biological targets and signaling pathways. Some of these compounds may have fluorophoric properties. Such properties may interfere with the assay outputs resulting in false positives and/or negatives. To decrease such complications and ensure the compound activities are relevant in terms of biological response, the Tox21 10K compound library was screened for auto fluorescence. From the fluorophores used as reporter signals in our screening assays, the auto fluorescence equivalencies of compounds against three fluorophores have been evaluated: Triamterene, Fluorescein and Rose Bengal sodium for blue, green and red fluorescence, respectively. The fluorescence intensities were measured using Excitation/Emission wavelengths at 405/460nm, 485/535nm and 540/590nm for blue, green and red labels, respectively. This assay includes the green fluorescence data.
Tox21 Assay Protocol Summary: 2,000 HEK293 cells in 5 uL of culture medium containing 10% dialyzed FBS per well were dispensed into black wall/clear bottom 1536-well plates using a Multidrop Combi Dispenser (Thermo Scientific). The assay plates were incubated for 4-5 hr at 37C to allow cell attachment to the well bottom, followed by the transfer of 23 nL compound or DMSO vehicle by a pintool work station (Kalypsys, San Diego, CA). After the assay plates were incubated overnight at 37C and 5% CO2, fluorescence intensities in the assay plates were measured by an Envision (PerkinElmer, Shelton, CT) plate reader using three labels for measuring blue, green and red fluorescence at […] 460, 535 and 590nm respectively.
% is set by controls: 0 for no effect and ±100 for the full control effect.

Row | Structure (SMILES) | fluorescence, % of fluorescein | outcome
1 | O=C1c2ccccc2C(=O)C1c1nc2ccccc2c(Br)c1O | 0.065% (inactive) | 
2 | Cc1cc(O)ccc1O | -0.0083% (inactive) | 
3 | CN1C(=O)c2ccccc2C1=O | -0.276% (inactive) | 
4 | Oc1cccc(Nc2ccccc2)c1 | 0.013% [at 95.7 µM] (inactive) | 
5 | CC(C)Nc1cccnc1N1CCN(C(=O)c2cc3cc(NS(C)(=O)=O)ccc3[nH]2)CC1 | 0.0546% [at 46 µM] (inactive) | 
6 | CC1CC(C)C(=O)C1=O (stereo not given) | -0.0401% (inactive) | 
7 | CC(CO)CO | -0.0861% [at 95.7 µM] (inactive) | 
8 | C1C[C@@H]2[C@H]3CC[C@H](C3)[C@@H]2C1 | 0.0169% (inactive) | 
9 | CCC(=O)C1CC(C(C)C)CC=C1C (stereo not given) | 0.0318% (inactive) | 
10 | CC1=Nc2ccc3ccccc3c2C1(C)C | -0.0053% (inactive) | 
11 | CC1CC(OC(=O)C(O)c2ccccc2)CC(C)(C)N1C (stereo not given) |  | inactive
12 | O=C1c2ccccc2C(=O)N1CCc1noc(-c2ccc(CN3CCCCCC3)s2)n1 | -0.026% (inactive) | 
13 | CN1CC(=O)N2[C@H](c3ccc4c(c3)OCO4)c3[nH]c4ccccc4c3C[C@@H]2C1=O | 0.0817% [at 46 µM] (inactive) | 
14 | CCCCCC[C@@H](O)C/C=C\CCCCCCCC(=O)OCC(O)CO (stereo not given in full) | -0.104% (inactive) | 
15 | CCCCCCCCCCCCCCN(CCO)CCO | -0.0197% (inactive) | 
16 | Cc1ccccc1S | 0.0383% (inactive) | 
17 | CCC1NC(=O)c2cc(S(N)(=O)=O)c(Cl)cc2N1 (stereo not given) | -0.0959% [at 18.6 µM] (inactive) | 
18 | c1ccc(C[n+]2cccc3ccccc32)cc1 | 0.0396% (inactive) | 
19 | C=C1c2cccc(O)c2C(O)=C2C(=O)[C@]3(O)C(O)=C(C(N)=O)C(=O)[C@@H](N(C)C)[C@@H]3[C@@H](O)[C@H]12 | 0.0422% [at 18.6 µM] (inactive) | 
20 | CC(=O)NC1(c2cccc(F)c2)CCN(CC[C@@]2(c3ccc(Cl)c(Cl)c3)CN(c3ccccc3)C(=O)CO2)CC1 | 0.0392% (inactive) | 

Row | Structure (SMILES) | fluorescence, % of fluorescein | outcome
21 | CC(C)(O)c1ccc(CNC(=O)c2cccnc2Oc2ccc3nonc3c2)cc1 | 0.0242% (inactive) | 
22 | O=c1[nH]c2ccc(Cl)cc2o1 | 0.0282% (inactive) | 
23 | CCOC(=O)c1ccc(C#Cc2ccc3c(c2)C(C)(C)CCS3)nc1 | 0.0682% [at 46 µM] (inactive) | 
24 | CC(C)=CC(=O)C=C(C)C | -0.0535% (inactive) | 
25 | C=C(C)C(=O)OCCCCCCCCCCCCC | -0.0115% (inactive) | 
26 | CCC1CO1 (stereo not given) | 0.039% (inactive) | 
27 | O=C1c2ccccc2C(=O)C1c1ccc(Br)cc1 | -0.0427% [at 46 µM] (inactive) | 
28 | Oc1c(I)cc(I)c2cccnc12 | 0.0667% [at 46 µM] (inactive) | 
29 | Nc1ncnc2c1ncn2[C@H]1CC[C@@H](CO)O1 |  | inactive
30 | CC(=O)Nc1cc(S(=O)(=O)O)cc2cc(S(=O)(=O)O)c(N=Nc3ccccc3)c(O)c12 | -0.165% (inactive) | 
31 | Nc1nnc(-c2ccc([N+](=O)[O-])o2)o1 | -0.0029% (inactive) | 
32 | CCN(CC)CCNC(=O)COc1ccc(OC)cc1 | 0.0085% [at 46 µM] (inactive) | 
33 | C=Cc1ccc(S(=O)(=O)O)cc1 |  | inactive
34 | CC1(C)S[C@@H]2[C@H](NC(=O)C(c3ccccc3)S(=O)(=O)O)C(=O)N2[C@H]1C(=O)O (stereo not given in full) | -0.176% [at 46 µM] (inactive) | 
35 | OC[C@H]1O[C@@H](n2cnc3c(=S)nc[nH]c32)[C@H](O)[C@@H]1O | 0.0594% [at 46 µM] (inactive) | 
36 | C=COCC(C)C | -0.108% [at 95.7 µM] (inactive) | 
37 | COc1ccccc1N1CCN(CC(O)COc2cccc3ccccc23)CC1 (stereo not given) | 0.127% [at 46 µM] (inactive) | 
38 | Cc1ccc2c(Br)cc(Br)c(O)c2n1 | 0.0444% [at 46 µM] (inactive) | 
39 | CCC(C)COC(C)=O (stereo not given) | -0.145% (inactive) | 
40 | CC(=O)Nc1ccc(C)cc1C | 0.0627% (inactive) | 
